Results from PubChem BioAssay AID1159580 (chemical genetic matrix, 2015).
In all, about 5,500 compounds went through this assay and about 2,000 (36%) were called active. Roughly 18% stayed inconclusive and do not appear here. Cut-off read from the data, not from the text of the source: active = normalized growth mostly below about 0.91 (no sharp cut-off); inconclusive = no clear call, values can overlap the other calls; inactive = mostly above about 0.92. Some of the results follow.

Experiment: chemical genetic growth profiling, strain panel (AID 1159580);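 note: tested at 20 µM; growth read once vehicle control cultures reached saturation at 30 °C; 1 = growth at the plate median or of vehicle wells; lower values mean less growth of the strain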
Details: growth OD

Measured: normalized growth

C=C1CCC2C(CC2(C)C)C(=O)CCC1O (stereo unspecified)
inactive: S. cerevisiae deletion strains, locus YJL168C, strain set2, active compounds read low 1.01 | S. cerevisiae deletion strains, locus YJL187C, strain SWE1 (second series), active compounds read low 1.06 | S. cerevisiae deletion strains, locus YJL187C, strain SWE1, active compounds read low 0.993 | S. cerevisiae deletion strains, locus YJR066W, strain TOR1, active compounds read low 0.949 | S. cerevisiae deletion strains, locus YKL009W, strain mrt4, active compounds read low 1.02 | S. cerevisiae deletion strains, locus YKL068W, active compounds read low 1 | S. cerevisiae deletion strains, locus YKL085W, strain MDH1 (second series), active compounds read low 0.993 | S. cerevisiae deletion strains, locus YKL085W, strain MDH1, active compounds read low 0.993 | S. cerevisiae deletion strains, locus YKL160W, strain elf1, active compounds read low 0.982 | S. cerevisiae deletion strains, locus YKR001C, strain vps1, active compounds read low 1.02 | S. cerevisiae deletion strains, locus YKR026C, strain gcn3, active compounds read low 1 | S. cerevisiae deletion strains, locus YKR091W, strain srl3, active compounds read low 0.988 | S. cerevisiae deletion strains, locus YLL001W, strain dnm1, active compounds read low 0.954 | S. cerevisiae deletion strains, locus YLL026W, active compounds read low 1 | S. cerevisiae deletion strains, locus YLL041C, strain sdh2, active compounds read low 0.987 | S. cerevisiae deletion strains, locus YLR027C, strain aat2, active compounds read low 0.996 | S. cerevisiae deletion strains, locus YLR039C, strain RIC1, active compounds read low 1.04 | S. cerevisiae deletion strains, locus YLR058C, strain SHM2, active compounds read low 1.04 | S. cerevisiae deletion strains, locus YLR102C, strain apc9, active compounds read low 1.01 | S. cerevisiae deletion strains, locus YLR113W, strain HOG1, active compounds read low 1.01 | S. cerevisiae deletion strains, locus YLR221C, strain rsa3, active compounds read low 1.04 | S. cerevisiae deletion strains, locus YLR258W, strain gsy2, active compounds read low 0.993 | S. cerevisiae deletion strains, locus YLR262C, strain YPT6 (second series), active compounds read low 1.01 | S. cerevisiae deletion strains, locus YLR268W, strain sec22, active compounds read low 1 | S. cerevisiae deletion strains, locus YLR320W, strain mms22, active compounds read low 1.06 | S. cerevisiae deletion strains, locus YLR342W, strain FKS1, active compounds read low 0.997 | S. cerevisiae deletion strains, locus YLR357W, strain rsc2, active compounds read low 0.981 | S. cerevisiae deletion strains, locus YLR370C, strain arc18, active compounds read low 1 | S. cerevisiae deletion strains, locus YLR371W, strain rom2, active compounds read low 1.02 | S. cerevisiae deletion strains, locus YLR384C, strain iki3, active compounds read low 1.01 | S. cerevisiae deletion strains, locus YLR418C, strain cdc73, active compounds read low 1.05 | S. cerevisiae deletion strains, locus YML016C, strain PPZ1, active compounds read low 1.02 | S. cerevisiae deletion strains, locus YML032C, strain rad52, active compounds read low 1.01 | S. cerevisiae deletion strains, locus YML120C, strain ndi1, active compounds read low 0.965 | S. cerevisiae deletion strains, locus YML124C, strain tub3, active compounds read low 1.01 | S. cerevisiae deletion strains, locus YMR058W, strain fet3, active compounds read low 0.98 | S. cerevisiae deletion strains, locus YMR078C, strain ctf18, active compounds read low 1.01 | S. cerevisiae deletion strains, locus YMR125W, strain sto1, active compounds read low 0.973 | S. cerevisiae deletion strains, locus YMR129W, active compounds read low 1.01 | S. cerevisiae deletion strains, locus YMR205C, strain PFK2, active compounds read low 0.955 | S. cerevisiae deletion strains, locus YMR223W, strain ubp8, active compounds read low 1.03 | S. cerevisiae deletion strains, locus YMR231W, strain pep5, active compounds read low 1.01 | S. cerevisiae deletion strains, locus YMR307W, strain GAS1, active compounds read low 1.07 | S. cerevisiae deletion strains, locus YNL067W, strain RPL9B, active compounds read low 1.03 | S. cerevisiae deletion strains, locus YNL071W, strain lat1, active compounds read low 0.992 | S. cerevisiae deletion strains, locus YNL128W, strain TEP1, active compounds read low 0.993 | S. cerevisiae deletion strains, locus YNL183C, strain NPR1, active compounds read low 0.968 | S. cerevisiae deletion strains, locus YNL209W, strain ssb2, active compounds read low 0.987 | S. cerevisiae deletion strains, locus YNL233W, strain BNI4, active compounds read low 1.05 | S. cerevisiae deletion strains, locus YNL248C, strain rpa49, active compounds read low 1.01 | S. cerevisiae deletion strains, locus YNL250W, strain rad50, active compounds read low 1.05 | S. cerevisiae deletion strains, locus YNL271C, strain bni1, active compounds read low 1.01 | S. cerevisiae deletion strains, locus YNL298W, strain CLA4, active compounds read low 1.03 | S. cerevisiae deletion strains, locus YNL307C, strain MCK1, active compounds read low 1.03 | S. cerevisiae deletion strains, locus YNL322C, strain KRE1 (second series), active compounds read low 0.974 | S. cerevisiae deletion strains, locus YNL322C, strain KRE1, active compounds read low 0.991 | S. cerevisiae deletion strains, locus YNR049C, strain mso1, active compounds read low 0.995 | S. cerevisiae deletion strains, locus YNR052C, strain pop2, active compounds read low 1.03 | S. cerevisiae deletion strains, locus YOL012C, strain htz1 0.879 | S. cerevisiae deletion strains, locus YOL147C, strain pex11, active compounds read low 1 | S. cerevisiae deletion strains, locus YOR001W, strain rrp6, active compounds read low 1.02 | S. cerevisiae deletion strains, locus YOR061W, strain CKA2, active compounds read low 1.02 | S. cerevisiae deletion strains, locus YOR069W, strain VPS5, active compounds read low 1.01 | S. cerevisiae deletion strains, locus YOR070C, strain gyp1, active compounds read low 1.02 | S. cerevisiae deletion strains, locus YOR080W, strain dia2, active compounds read low 0.995 | S. cerevisiae deletion strains, locus YOR083W, strain WHI5, active compounds read low 0.988 | S. cerevisiae deletion strains, locus YOR106W, strain vam3, active compounds read low 0.961 | S. cerevisiae deletion strains, locus YOR136W, strain idh2, active compounds read low 1.01 | S. cerevisiae deletion strains, locus YOR144C, strain elg1, active compounds read low 1 | S. cerevisiae deletion strains, locus YOR184W, strain ser1, active compounds read low 0.989 | S. cerevisiae deletion strains, locus YOR231W, strain MKK1, active compounds read low 0.994 | S. cerevisiae deletion strains, locus YOR265W, strain rbl2, active compounds read low 0.992 | S. cerevisiae deletion strains, locus YOR270C, strain vph1, active compounds read low 0.986 | S. cerevisiae deletion strains, locus YOR290C, strain snf2, active compounds read low 0.956 | S. cerevisiae deletion strains, locus YOR316C, strain cot1, active compounds read low 1.03 | S. cerevisiae deletion strains, locus YPL051W, strain arl3, active compounds read low 1 | S. cerevisiae deletion strains, locus YPL078C, strain atp4, active compounds read low 0.946 | S. cerevisiae deletion strains, locus YPL106C, strain sse1, active compounds read low 0.958 | S. cerevisiae deletion strains, locus YPL240C, strain hsp82, active compounds read low 0.998 | S. cerevisiae deletion strains, locus YPL256C, strain CLN2, active compounds read low 1.02 | S. cerevisiae deletion strains, locus YPR119W, strain clb2, active compounds read low 1.02 | S. cerevisiae deletion strains, locus YPR141C, strain kar3, active compounds read low 1.01 | S. cerevisiae deletion strains, locus YPR163C, strain tif3, active compounds read low 1.02 | S. cerevisiae deletion strains, locus YPR167C, strain met16, active compounds read low 1.02 | S. cerevisiae deletion strains, strain wtn01, active compounds read low 1.01 | S. cerevisiae strains, strain wild type, active compounds read low 0.989
